CYP2C9 inh – blockers of cytochrome P450 2C9 activity – biochemical, luminescence, ADME assay, primary screen. P11712. CYP2C9 Supersomes, luciferin-H conversion. inhibition, % at 5 µM. 96,000 compounds, 20% hits;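 active = blocking of liver enzyme CYP2C9 beyond about 50% at 5 µM, limit read from the data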
Cav32 inh – Cav3.2 calcium influx blockers – cell-based, Fluo-4 calcium fluorescence, FDSS, MLSMR library, primary screen | Voltage-dependent T-type calcium channel subunit alpha-1H (Homo sapiens), O95180 | Cav3.2-expressing cells; hits give low values | B-score at 10 µM | 100,000 compounds, 4% hits;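 active = single-dose well whose peak fluorescence ratio is a statistical outlier from its plate by either plate-standardised score or position-corrected B-score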
CYP2C19 activ – human CYP2C19 activators, primary screen, biochemical, luminescence | recombinant CYP2C19, luciferin-H EGE luminescence; hits give high values; 0 = fully inhibited enzyme, 1 = untreated enzyme | activation factor at 5 µM | 96,000 tested, under 10 active | AID 1025, 2008;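 active = activation factor of at least 2 at 5 µM in the primary screen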;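 note: 0 = wells with 2.5 mM tranylcypromine and 1 = vehicle-only wells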
CYP2C19 inh – blockers of cytochrome P450 2C19 activity – biochemical, luminescence, ADME assay, primary screen | AID 778, 2007 | inhibition, % at 5 µM | P33261 | 96,000 compounds, 21% hits | CYP2C19 Supersomes, luciferin-H EGE luminescence, 30 min;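 active = CYP2C19 inhibition above a set limit at 5 µM in the primary screen, cut at about 50% in these data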;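 note: plate controls were negative control wells for no effect and 2.5 mM tranylcypromine positive control for full effect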
CYP2C9 act – human CYP2C9 activators, primary screen, biochemical, luminescence. recombinant CYP2C9, luciferin-H conversion; hits give high values; factor 1 = untreated enzyme, 0 = blocked. 96,000 compounds, 1.4% hits. activation factor at 5 µM;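 active = activation factor of 2 or more for CYP2C9 at a 5 µM dose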;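 note: 0 = sulfaphenazole-blocked wells and 1 = vehicle-only wells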
Starred values were filed as active, the others as inactive; x = no result given. An excerpt weighted towards active compounds, which were near 27% of everything screened.

SMILES	CYP2C9 inh	Cav32 inh	CYP2C19 activ	CYP2C19 inh	CYP2C9 act
Cc1ccc(NC(=O)c2cc(-c3cccc(O)c3)on2)cc1C	-188	0.53	0.8	20	2.9*
CN(C)S(=O)(=O)c1cccc(C(=O)Nc2cc(Cl)ccc2O)c1	67*	0.36	0.5	49	0.3
O=C(CSc1nnnn1C1CC2CCC1C2)Nc1ccnc2ccccc12 (stereo not given)	29	x	0.8	22	0.7
Cc1c(C(=O)NCc2ccc3c(c2)OCO3)oc2ccc(Br)cc12	97*	-2.9	1	-1	0
C[C@@H](C(=O)Nc1ccc2ccccc2c1)[C@H]1C[C@]1(C)[C@H](NC(=O)c1cccnc1)c1ccccc1	x	-1.6	x	x	x
CCC(C)(C)n1nnnc1C(c1ccc(OC)c(OC)c1)N1CCN(c2ccc(F)cc2)CC1 (stereo not given)	x	-1.3	x	x	x
O=C(CSc1ccc(Cl)cc1)Nc1ccc(N2CCN(C(=O)c3ccco3)CC2)cc1	64*	0.13	0.6	45	0.4
COc1ccc(NC(=O)CN2CCN(S(=O)(=O)c3ccc(C(C)C)cc3)CC2)cc1OC	41	-0.91	0.6	44	0.6
COc1ccc(NS(=O)(=O)c2ccc3c(c2)oc(=O)n3C)c(OC)c1	30	-0.82	0	96*	0.7
N#C/C(=C\c1cn(CCOc2ccccc2)c2ccccc12)C(=O)NCc1ccco1	44	-0.23	0.9	11	0.6
COC(=O)c1cccnc1N1CCN(c2ccccc2F)CC1	22	-1.7	0.2	82*	0.8
Cc1ccc(S(=O)(=O)Nc2cccnc2)cc1	2	-0.23	0.8	15	1
O=C(c1ccc(CS(=O)(=O)c2ccc(Br)cc2)o1)N1CCN(c2ccccn2)CC1	69*	-0.12	0.7	28	0.3
NC(=O)C1(N2CCCCC2)CCN(C(=O)CSc2nc3ccccc3s2)CC1	79*	x	0.2	78*	0.2
CCOC(=O)c1cccc(NC(=O)c2c(NCc3ccccc3)[nH]c(=O)[nH]c2=O)c1	x	-0.41	x	x	x
CC(Sc1ccc(Cl)cc1)C(=O)Nc1ccc2c(c1)OCO2 (stereo not given)	x	-5.8*	x	x	x
CC12CCC(c3nnc(SCC(=O)Nc4cccc5ccccc45)nc31)C2(C)C (stereo not given)	22	0.68	0.8	16	0.8
O=C(O)CSc1nnc(C2COc3ccccc3O2)n1-c1ccccc1 (stereo not given)	15	1.5	0.8	19	0.9
Cc1cc(C)c2c(CC(=O)NCc3ccco3)coc2c1	-58	-0.41	0.1	89*	1.6
CC(C)Oc1ccccc1C1Nc2ccccc2C(=O)N1c1ccc2c(c1)OCCO2 (stereo not given)	96*	-3	0.1	95*	0
C=CCOC(=O)C1C(=O)CC(C)(O)C(C(=O)OCC=C)C1c1ccc(OCC)cc1 (stereo not given)	22	x	0.8	22	0.8
Cc1ccc2nc(NC(=O)CSc3ncnc4c3oc3ccccc34)sc2c1	27	x	0.8	22	0.7
Cc1ccc(C)c(N2CCN(C(=O)c3ccc(Cn4c(=O)[nH]c5ccccc5c4=O)cc3)CC2)c1	75*	-5.9*	0.3	70*	0.3
CN(C)CCCN(C(=O)c1cccs1)c1nc(-c2ccccc2)cs1	74*	0.27	0.1	92*	0.3
CCOC(=O)Cc1cc(OC)c(OC)cc1Cc1cc(OC)c(OC)cc1CC(=O)OCC	23	-0.3	0.4	55*	0.8
SMILES	CYP2C9 inh	Cav32 inh	CYP2C19 activ	CYP2C19 inh	CYP2C9 act
CCOC(=O)c1oc2ccccc2c1CSc1nnnn1-c1ccc(OC)cc1	13	-1.2	0.8	16	0.9
O=C(COc1ccc(Cl)cc1)NCc1nnc(SCC(=O)N2CCCc3ccccc32)o1	18	-0.85	1	-3	0.8
CC(=O)Nc1ccc(NC(=O)c2ccco2)cc1	-8	0.094	1	0	1.1
CCC1CCCCN1c1ccc([N+](=O)[O-])cc1/C=N/NC(=O)Cn1c2ccccc2c(=O)c2ccccc21 (stereo not given)	49	-2.3	1.1	-7	0.5
CCN(C1CCCCC1)S(=O)(=O)c1ccc(C(=O)O)cc1	-1	0.09	0.9	7	1
Cc1ccc(Cn2nnnc2CN2CCC(O)(c3ccccc3F)CC2)cc1	x	0.011	x	x	x
Cc1ccc(N2CCN(C(=O)c3ccccc3)CC2)c(C)c1	76*	-0.99	0	96*	0.2
CC(C)NC1CS(=O)(=O)CC1O (stereo not given)	-5	2.4	1	-5	1.1

Source: PubChem
